Measured values reported in PubChem BioAssay AID1347418 (Sanford-Burnham Center for Chemical Genomics, 2020).
Out of some 1,300 compounds screened, about 750 (58%) were called active. This is one part of the list.

Biological target: Sulfhydryl oxidase 1 (Homo sapiens) (UniProt O00391)
Assay: inhibition of human sulfhydryl oxidase QSOX1 – biochemical, ROS-Glo H2O2 luminescence, HTS, primary screen (AID 1347418)
Settings: recombinant QSOX1, ROS-Glo H2O2 luminescence, at 12.5 µM, stronger effect = higher value; active = any value above zero unless noted

Chain of Sulfhydryl oxidase 1 (Homo sapiens) (O00391 whole entry, looked up): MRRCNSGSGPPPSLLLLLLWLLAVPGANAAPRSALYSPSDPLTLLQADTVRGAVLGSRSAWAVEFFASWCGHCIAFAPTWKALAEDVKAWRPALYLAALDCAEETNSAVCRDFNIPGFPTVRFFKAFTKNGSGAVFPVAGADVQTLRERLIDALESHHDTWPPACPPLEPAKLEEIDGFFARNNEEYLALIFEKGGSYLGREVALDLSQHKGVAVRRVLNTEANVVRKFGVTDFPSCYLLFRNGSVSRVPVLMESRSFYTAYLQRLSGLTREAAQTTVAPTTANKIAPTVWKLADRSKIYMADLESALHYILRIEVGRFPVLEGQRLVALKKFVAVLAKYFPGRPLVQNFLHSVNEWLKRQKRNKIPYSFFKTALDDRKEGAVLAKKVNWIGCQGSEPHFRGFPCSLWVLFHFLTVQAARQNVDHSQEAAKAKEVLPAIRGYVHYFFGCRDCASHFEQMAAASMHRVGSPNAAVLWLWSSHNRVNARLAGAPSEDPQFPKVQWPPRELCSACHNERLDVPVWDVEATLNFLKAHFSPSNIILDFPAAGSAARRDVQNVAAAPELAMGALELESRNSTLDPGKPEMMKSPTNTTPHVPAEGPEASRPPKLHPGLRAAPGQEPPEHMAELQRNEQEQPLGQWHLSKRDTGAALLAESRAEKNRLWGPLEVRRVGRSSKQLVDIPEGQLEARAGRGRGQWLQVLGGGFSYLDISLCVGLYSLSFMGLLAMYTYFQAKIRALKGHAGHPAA

SMILES | inhibition
CCCn1c(C)c(C(=O)c2ccc3ccccc3c2)c2ccccc21 | 3.4% [setting not given] (active)
C[Se]C[C@H](N)C(=O)O | 3.9% (active)
CN1CCC(c2c[nH]c3ccc(O)cc23)CC1 | 26.8% (active)
CC(C)NP(=O)(NC(C)C)OP(=O)(NC(C)C)NC(C)C | 10.1% (active)
CP(=O)(O)C1=CCNCC1 | 0.8% (active)
CC(NC(C)(C)C)C(=O)c1cccc(Cl)c1 (configuration not stated) | 0.7% [setting not given] (active)
NNC(=O)c1ccc(O)cc1 | -1% (inactive)
O=C(O)Cc1cnc[nH]1 | 4.8% (active)
C#CCOC(=O)C1=CCCN(C)C1 | -6.3% (inactive)
CC(N)[C@H](O)c1ccc(O)c(O)c1 (some centres not stated) | 10.4% [setting not given] (active)
CCCN(CCC)CCc1ccc(O)c(O)c1 | 14.4% (active)
Nc1ccncc1 | -1% [setting not given] (inactive)
C[C@H]1C2Cc3ccc(O)cc3C1(C)CCN2CC1CC1 (some centres not stated) | 4.5% [setting not given] (active)
CCn1cnc2c(Nc3cccc(Cl)c3)nc(N[C@@H]3CCCC[C@@H]3N)nc21 | 0.3% (active)
CC(C)=CCOc1c2occc2cc2ccc(=O)oc12 | 2.6% [setting not given] (active)
CC(O)(CS(=O)(=O)c1ccc(F)cc1)C(=O)Nc1ccc(C#N)c(C(F)(F)F)c1 (configuration not stated) | -1.2% [setting not given] (inactive)
NCCc1ccc(O)cc1 | -0.2% [setting not given] (inactive)
NC(N)=NOCCC(N)C(=O)O (configuration not stated) | -1% (inactive)
CN[C@@H]1C[C@@H](c2ccc(Cl)c(Cl)c2)c2ccccc21 | -1.2% (inactive)
c1ccc(C2CC2)c(OCC2=NCCN2)c1 | -2% (inactive)
NCC(CP(=O)(O)O)c1ccc(Cl)cc1 (configuration not stated) | 0.1% (active)
CCCN1CCc2cccc3c2[C@H]1Cc1ccc(O)c(O)c1-3 | 25.2% (active)
O=C1CCCN1CC#CCN1CCCC1 | -8.1% [setting not given] (inactive)

SMILES | inhibition
C=CCN(C1=NCCN1)c1c(Cl)cccc1Cl | -6.5% (inactive)
Cc1[nH]c2ccc(O)cc2c1CCN | 16.3% [setting not given] (active)
CC(=O)[C@H]1CCC2C3CC[C@H]4C[C@H](O)CC[C@]4(C)C3CC[C@@]21C (some centres not stated) | -2.4% [setting not given] (inactive)
COc1ccc2c(c1O)-c1cccc3c1[C@@H](C2)N(C)CC3 | 3.5% (active)
CN1C2CCC1CC(OC(c1ccccc1)c1ccccc1N)C2 (configuration not stated) | 1.1% (active)
CCCN1CCC[C@@H]2Cc3nc(N)ncc3C[C@H]21 | -0.3% (inactive)
COC(=O)C1=CCCN(C)C1 | 0.8% [setting not given] (active)
c1ccc2c(N3CCNCC3)cccc2c1 | 2.2% (active)
NCCc1c[nH]c2ccc(C(N)=O)cc12 | 0.5% (active)
CCC1(c2ccc(N)cc2)CCC(=O)NC1=O (configuration not stated) | -0.8% [setting not given] (inactive)
Nc1ccc(CCN2CCN(c3cccc(C(F)(F)F)c3)CC2)cc1 | 2.2% (active)
C=CCN1CC[C@]23c4c5ccc(O)c4O[C@@H]2/C(=N/N=C2\CC[C@@]4(O)C6Cc7ccc(O)c8c7[C@@]4(CCN6CC=C)[C@@H]2O8)CC[C@@]3(O)C1C5 | 1.8% (active)
O=c1[nH]c2ccccc2n1C1CCN(CCCC(c2ccc(F)cc2)c2ccc(F)cc2)CC1 | 4.6% [setting not given] (active)
CNCCc1c[nH]c2ccc(O)cc12 | 9.6% [setting not given] (active)
COc1ccc(OC)c(C(O)C(C)N)c1 (configuration not stated) | -1.4% [setting not given] (inactive)
Cc1nccc2c1[nH]c1ccccc12 | -2% [setting not given] (inactive)
CN(N=O)c1ccc(O)c(O)c1 | 5.2% (active)
COc1ccc2c(c1OC)C(=O)O[C@H]2[C@@H]1c2cc3c(cc2CCN1C)OCO3 | -2.2% (inactive)
CCCN(CCC)C1CCc2cccc(O)c2C1 (configuration not stated) | -7.7% (inactive)
Cc1ccc(S(=O)(=O)N[C@@H](CCCCN)C(=O)CCl)cc1 | 2.5% (active)
CNCCc1ccc(O)c(O)c1 | 7.7% (active)
CCCN(CCC)[C@H]1CCc2c(F)ccc(O)c2C1 | -4.8% (inactive)
CCN(CCCl)Cc1ccccc1Br | 1.5% (active)

SMILES | inhibition
COc1cc(C(O)CN)ccc1O (configuration not stated) | 4.4% (active)
OCc1cnc[nH]1 | -0.7% (inactive)
Cc1cc([C@@H]2CCCN2C)on1 | 4.2% (active)
O=[N+]([O-])/C=C/c1ccc2c(c1)OCO2 | -5.8% (inactive)
CCNC(=O)[C@H]1O[C@@H](n2cnc3c(N)ncnc32)C(O)[C@H]1O (some centres not stated) | 3.3% (active)
COc1ccc(C(CN(C)C)C2(O)CCCCC2)cc1 (configuration not stated) | -1.3% (inactive)
c1ccc(C2(c3ccccc3)CC2C2=NCCN2)cc1 (configuration not stated) | -0.8% (inactive)
C=CCN1C[C@@H](C)N([C@H](c2ccc(C(=O)N(CC)CC)cc2)c2cccc(OC)c2)C[C@@H]1C | -4.2% (inactive)
NNC(N)=O | 2% (active)
Cn1cnc(CCN)c1 | -4.6% (inactive)
CN(N=O)c1cc(O)ccc1O | 4.1% (active)
CC(=O)[C@H]1CC[C@H]2[C@@H]3CC[C@H]4C[C@](C)(O)CC[C@]4(C)[C@H]3CC[C@]12C | 0.1% [setting not given] (active)
NCc1cc(=O)[nH]o1 | -4.8% (inactive)
COc1ccc2[nH]cc(CCN)c2c1 | -1.9% [setting not given] (inactive)
C[C@]12Cc3cn4c(nc3C=C1CCC1C2CC[C@@]2(C)[C@H]1CC[C@@]2(O)C#N)nc1ccccc14 (some centres not stated) | 2.7% (active)
CCCC(C)(COC(N)=O)COC(=O)NC(C)C (configuration not stated) | 1.5% [setting not given] (active)
CCCN1CCC[C@H](c2cccc(O)c2)C1 | 0.7% (active)
CC(C)(O)[C@@H]1[C@H]2OC(=O)[C@@H]1[C@]1(O)C[C@H]3O[C@]34C(=O)O[C@H]2[C@]14C (tested in a mixture with another compound) | -1.5% (inactive)
O=C(O)CCCc1ccc(N(CCCl)CCCl)cc1 | 4.4% [setting not given] (active)
O=C(O)CC[N+](=O)[O-] | -3.4% [setting not given] (inactive)
C[C@H](Cc1ccc2c(c1)OC(C(=O)O)(C(=O)O)O2)NC[C@H](O)c1cccc(Cl)c1 | -1.8% (inactive)
CC12NC(Cc3ccccc31)c1ccccc12 (configuration not stated) | 1.2% [setting not given] (active)
C[C@H](N)CN1CCc2ccc(Br)cc21 | 35.7% (active)

SMILES | inhibition
NC(N)=Nc1ccc2[nH]c3c(c2c1)C[C@@]1(O)[C@H]2Cc4ccc(O)c5c4[C@@]1(CCN2CC1CC1)[C@H]3O5 | 7.1% [setting not given] (active)
CCN1C[C@@]2(COC)C3[C@@H](OC)C4[C@@H]1C3([C@@H]1C[C@@]3(O)[C@H](OC(=O)c5ccccc5)[C@@H]1[C@]4(OC(C)=O)[C@@H](O)[C@@H]3OC)[C@H](OC)C[C@H]2O | 2.6% (active)
C#CCN[C@H](C)Cc1ccccc1 | 4.3% [setting not given] (active)
N#CC(C#N)=Cc1ccc(O)c(O)c1 | 31.5% (active)
Cc1cccc(C)c1NC(=O)CN1CCCC1=O | 3% [setting not given] (active)
C=CCN1CCC23c4c5ccc(O)c4O[C@H]2C(=O)CC[C@@]3(O)C1C5 (some centres not stated) | 3.2% [setting not given] (active)
CCCN1CCC[C@@H](c2cccc(O)c2)C1 | -1.9% (inactive)
Clc1ccc(N2CC3CCC(C2)N3)nn1 | 1.8% (active)
C=C(C)[C@H]1CN[C@H](C(=O)O)[C@H]1CC(=O)O | -6.1% (inactive)
Clc1cc(I)cc(Cl)c1NC1=NCCN1 | -4.1% (inactive)
CN1CC[C@@]2(C)c3cc(OC(=O)Nc4ccccc4)ccc3N(C)[C@@H]12 | 8.3% (active)
C=CCN1CC[C@]23c4c5ccc(O)c4O[C@H]2/C(=N/NC(=O)c2ccccc2)CC[C@@]3(O)[C@H]1C5 | -0.4% [setting not given] (inactive)
CN(C(=O)Cc1ccc(Cl)c(Cl)c1)C(CN1CCCC1)c1cccc(OCC(=O)O)c1 (configuration not stated) | 1.2% (active)
NC(CP(=O)(O)O)C(=O)O (configuration not stated) | 2.8% (active)
NC1CCc2cc(O)c(O)cc2C1 (configuration not stated) | 12.7% (active)
NC(N)=NOCC[C@H](N)C(=O)O | 4% [setting not given] (active)
NC(CCCCCP(=O)(O)O)C(=O)O (configuration not stated) | -4.6% (inactive)
CCCn1c(=O)c2[nH]c(C3CCCC3)nc2n(CCCOC(=O)c2ccc(S(=O)(=O)F)cc2)c1=O | -1.3% (inactive)
NCCc1ccc(S(=O)(=O)F)cc1 | 5.8% (active)
COC[C@H]1OC(=O)c2coc3c2[C@@]1(C)C1=C(C3=O)C2CCC(=O)[C@@]2(C)C[C@H]1OC(C)=O (some centres not stated) | 6% (active)
COC(=O)N1CCN(C(=O)Cc2ccc(Cl)c(Cl)c2)C(CN2CCCC2)C1 (configuration not stated) | -0.5% (inactive)
NCCCP(=O)(O)O | 6.4% (active)
c1ccc(CCCN2CCN(CCOC(c3ccccc3)c3ccccc3)CC2)cc1 | 7% (active)
